Results filed as inconclusive are left out. Activity calls are given as the source filed them. Calls follow the shape of the dose curve; as a rule, active = well fitted cell-killing curve with a large enough effect; inconclusive = small, poorly fitted or top-dose-only effect; inactive = no such curve, though single readings can be large or run the other way.
Test: qHTS of pediatric cancer cell lines to identify multiple opportunities for drug repurposing: Primary screen for SJ-GBM2 cells (AID 1347091)
Conditions: SJ-GBM2 viability, CellTiter-Glo luminescence, 48 h; series mostly up to 46 µM; activity change, negative = cytotoxic: at the top concentration
Text: Drug repurposing or repositioning has been offered as a strategy for drug development in oncology programs. This approach has special potential for childhood cancers and other rare or orphan diseases, where the expected return on new drug development has been a disincentive to pharmaceuticals.
In this project we exploit the poly-pharmacology of drugs to discover new indications via phenotypic screening of a panel of 19 well-characterized cell lines derived from solid tumors seen in children and adolescents. The goal is to identify approved drugs with previously unrecognized anticancer properties that has the potential to reveal new mechanisms and biological processes involved in carcinogenesis or drug resistance. We employed a titration-based paradigm (quantitative high-throughput screening or qHTS), where all compounds were tested at multiple concentrations for their effect on cell viability. Concentration-response curves (CRCs) were derived directly from the primary screen, and both potency and efficacy values were used to identify compounds with robust bioactivity profiles. We screened the NIH Chemical Genomics Center (NCGC) Pharmaceutical Collection (NPC) and Mechanism Interrogation Plate (MIPE) small molecule collections of approved and investigational compounds against these cell lines; and measured metabolically active cells after 48 hours of compound treatment as a proxy for cell viability.
Assay Submitter: Nathalia J. Martinez, National Center for Advancing Translational Sciences, National Institutes of Health, Rockville, MD, USA; email: natalia.martinez@nih.gov
[1] Shen, M et al. Quantitative high-throughput phenotypic screening of pediatric cancer cell lines identifies multiple opportunities for drug repurposing. Oncotarget 2017 Dec 19;9(4):4758-4772. PMID 29435139.
The cells were obtained from University of North Carolina (UNC), Pediatric Preclinical Testing Program (PPT), and Coriell Institute (CI).
qHTS cell viability assay:
Cells were assayed in growth media at a density of 500-1,000 cells/well. Five microliters of cells were dispensed into 1,536-well, white, solid-bottom, TC-treated plates (Greiner Bio One) using a multidrop dispenser and incubated at 37 degrees C, 5% CO2, under a humidified atmosphere for 5 hours. Twenty-three nanoliters of compounds and controls (neutral control DMSO or positive control bortezomib at final concentration of 2.3 µM) were subsequently transferred by Kalypsys pintool. For primary screens, the MIPE collection was tested at 11-point dilutions (final concentrations range from 0.78 nM to 46 µM) and the NPC collection at 8-point dilutions (final concentrations range from 0.59 nM to 46 µM). Compounds tested in follow-up screens were assayed at 11-point dilutions. Cells were incubated for 48 hours, followed by addition of 3 uL of CellTiter-Glo (Promega). After a 15 min incubation at room temperature, samples were analyzed for luminescence intensity using a ViewLux High-throughput CCD imager equipped with clear filters.
Potency is read from the fitted curve at half-maximal effect.

| SMILES | activity change, negative = cytotoxic | Potency |
| --- | --- | --- |
| Oc1ccc([C@H]2CNCc3c2ccc(O)c3O)cc1O | 14.2% (inactive) | – |
| COc1ccc(OC)c(CC(C)N)c1 (stereo not given) | -17.6% [at 92.7 µM] (inactive) | – |
| C1CN2CCC1CC2 | 23.6% (inactive) | – |
| CN1[C@@H]2CC[C@H]1CC(OC(=O)c1cc(Cl)cc(Cl)c1)C2 (stereo not given in full) | -22.4% (inactive) | – |
| CN(C)CCc1c[nH]c2ccccc12 | -5.95% [at 155 µM] (inactive) | – |
| CN1C(=O)CN=C(c2ccccc2)c2cc([N+](=O)[O-])ccc21 | 26.5% (inactive) | – |
| O=C(CCCN1CCC(n2c(=O)[nH]c3ccccc32)CC1)c1ccc(F)cc1 | 1.31% (inactive) | – |
| Nc1ccccc1C(=O)OCC(O)CO (stereo not given) | 14.6% (inactive) | – |
| CN(C)C(=O)Oc1cc(OC(=O)N(C)C)cc(C(O)CNC(C)(C)C)c1 (stereo not given) | -7.03% (inactive) | – |
| COc1ccc(CN2CCNCC2)c(OC)c1OC | 18.6% (inactive) | – |
| C[N+]1(CCC(C(N)=O)(c2ccccc2)c2ccccc2)CCCCC1 | 33.7% (inactive) | – |
| CC[n+]1c(-c2ccccc2)c2cc(N)ccc2c2ccc(N)cc21 | – | 2.66 µM (active) |
| C[C@@H]1CC[C@H]2[C@@H](C)C(=O)O[C@@H]3O[C@@]4(C)CC[C@@H]1[C@]32OO4 | -14% (inactive) | – |
| COc1ccc2c(C(=O)c3ccc(Cl)cc3)c(C)n(CC(=O)O)c2c1 | -20.7% (inactive) | – |
| C[C@]12CC[C@H](O)CC1=CC[C@@H]1[C@@H]2CC[C@]2(C)C(=O)CC[C@@H]12 | 8.49% (inactive) | – |
| Cc1ccc(N=CN(C)C=Nc2ccc(C)cc2C)c(C)c1 | 34.5% (inactive) | – |
| O=C(N[C@@H]1N=C(c2ccccc2F)c2cccc3c2N(CC3)C1=O)c1cc2ccccc2[nH]1 | 29.6% (inactive) | – |
| CCN(CC)C(C)C(=O)c1ccccc1 (stereo not given) | 20.6% (inactive) | – |
| CCOC(=O)c1cncn1C(C)c1ccccc1 (stereo not given) | -0.222% (inactive) | – |
| CCOC(=O)C(c1c(O)c2ccccc2oc1=O)c1c(O)c2ccccc2oc1=O | 64% (inactive) | – |

| SMILES | activity change, negative = cytotoxic | Potency |
| --- | --- | --- |
| C[C@@H]1O[C@@H](O[C@@H]2C=C3CC[C@@H]4[C@H](CC[C@]5(C)[C@@H](c6ccc(=O)oc6)CC[C@]45O)[C@@]3(C)CC2)[C@H](O)[C@H](O)[C@H]1O | – | 0.0067 µM (active) |
| c1ccc2c(c1)Sc1ccccc1N2CC1CN2CCC1CC2 (stereo not given) | – | 23.7 µM (active) |
| O=c1n(Cl)c(=O)n(Cl)c(=O)n1Cl | 28.9% (inactive) | – |
| CC1Sc2c(C(=O)O)c(=O)c3cc(F)c(N4CCNCC4)cc3n21 (stereo not given) | 130% (inactive) | – |
| CCOC(=O)c1ncn2c1CN(C)C(=O)c1c(I)cccc1-2 | 28.3% (inactive) | – |
| O=C1CN2CCOC2(c2ccccc2Cl)c2cc(Cl)ccc2N1 (stereo not given) | 11.5% (inactive) | – |
| Cc1nnc2n1-c1sc(CCC(=O)N3CCOCC3)cc1C(c1ccccc1Cl)=NC2 | 27.2% (inactive) | – |
| C=CCOC(Cn1ccnc1)c1ccc(Cl)cc1Cl (stereo not given) | -15.2% (inactive) | – |
| CCc1cc(OC)c(C[C@H](C)N)cc1OC | -19.1% [at 92.7 µM] (inactive) | – |
| CC(C)C(Br)C(=O)NC(N)=O (stereo not given) | 4.77% (inactive) | – |
| ClC1=C(Cl)C2(Cl)C(CBr)CC1(Cl)C2(Cl)Cl (stereo not given) | -1.97% (inactive) | – |
| C[N+](C)(C)CCOC(=O)C(O)(c1ccccc1)c1ccccc1 | 11.7% (inactive) | – |
| NCc1cccnc1 | 21% (inactive) | – |
| Cc1nc2ccccc2c(=O)n1-c1ccccc1Cl | -13.5% [at 92.7 µM] (inactive) | – |
| Sc1ccccc1Cl | 3.26% (inactive) | – |
| CN1CCC(N(Cc2ccccc2)c2ccccc2)CC1 | 0.0366% (inactive) | – |
| COc1cc(C[C@@H](C)N)c(OC)cc1C | -25% [at 92.7 µM] (inactive) | – |
| CN1C[C@@H](NS(=O)(=O)N(C)C)C[C@@H]2c3cccc4c3c(cn4C)C[C@H]21 | -1.39% (inactive) | – |
| CCC1(c2ccccc2)CCC(=O)NC1=O (stereo not given) | 10.2% (inactive) | – |
| CN1CCc2cc(Cl)c(O)cc2[C@H]2c3ccccc3CC[C@@H]21 | 2% (inactive) | – |
